Screens as filed in PubChem.
Sampled rows, rich in hits. Any-hit rate of the full collection: about 3.3%.
HCV inh – qHTS Assay for Inhibitors of Hepatitis C Virus (HCV); Potency, µM (top dose mostly 41.8 µM), inactives show at the top dose activity change, negative = inhibition, actives largely listed as inhibitors; Huh7.5.1 HCVcc-Cre infection, luciferase reporter, 44 h; 3.4% of 340,000 active; AID 651820, 2012; active = well fitted inhibition curve with a large enough effect; inconclusive = small, poorly fitted or top-dose-only effect, or another doubt; inactive = no such curve, though single readings can be large or run the other way
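Infectious HCVcc-Cre (~0.5 moi) was added to cells just after compound, with cells seeded 4 h earlier at 1,000 per well. Luciferase activity after 44 h culture reported infection; substrate was incubated 15 min at room temperature before reading.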
VACV mCherry inh – qHTS for Stage-Specific Inhibitors of Vaccinia Orthopoxvirus: mCherry Reporter Primary qHTS; AID 720579, 2013; Vaccinia virus mCherry reporter infection, fluorescence; 0.63% of 310,000 active; Potency, µM (doses to about 36.5 µM), without a hit: at the top dose activity change, negative = inhibition, usual class: inhibitors; calls by dose curve; tested in A549 cells; note: nearly all actives have a fitted effect of over 35% in size
Vaccinia Venus – qHTS for Stage-Specific Inhibitors of Vaccinia Orthopoxvirus: Venus Reporter Primary qHTS; 0.46% of 330,000 active; Vaccinia virus Venus reporter expression, fluorescence; Potency, µM (highest dose often 36.5 µM), for inactives: at the highest dose activity change, negative = inhibition, most hits filed as inhibitors; AID 720580, 2013; calls by dose curve; tested in A549 cells; note: nearly all actives have a fitted effect of over 30% in size
The depositor's hits bear a star; i = inactive; ? = inconclusive; nt = not tested or not shown; [ ] = another dose, or the depositor's remark. % is set by controls: 0 for no effect and ±100 for the full control effect; potency is the fitted concentration of half-maximal effect.

SMILES | HCV inh | VACV mCherry inh | Vaccinia Venus
COc1cccc(-n2c(SC)nnc2C2CCN(Cc3nc4ccccc4s3)CC2)c1 | nt | -18% | -9%
O=C(c1ccccc1)N1CCc2ccccc21 | 7% | -16% | -17%
CCN1/C(=C\C=C(C(C)=O)C(C)=O)Sc2ccccc21 | -21% | -22% | -1%
CCn1c(=O)cc(SCC(=O)N2CCN(c3cc(C)ccc3C)CC2)c2ccccc21 | nt | -29% | -20%
CCOc1cccc(/C=N/NC(=O)c2cc(C3CC3)[nH]n2)c1O | 11µM* | nt | nt
Cc1ccc(CNC(=O)C2CCN(C(=O)Nc3ccc(C)cc3)CC2)cc1 | ? | -13% | -12%
COc1ccc(C(=O)Nc2ccc(Nc3ccccc3)cc2)cc1OC | -25% | nt | nt
CCN(C(=O)COC(=O)c1[nH]c(=O)[nH]c(=O)c1N)c1ccccc1 | 3% | 8% | 4%
OC(COC(c1ccc(Cl)cc1)c1ccc(Cl)cc1)CN1CCc2ccccc2C1 (stereo not drawn) | 13µM* | -23% | -24%
CC(C)Cc1nnc(NC(=O)CCC(=O)NCc2ccccc2Cl)s1 | 9% | -1% | -10%
CCCOc1ccc(C(=O)Nc2nc(C)c(Cc3ccc4c(c3)OCO4)s2)cc1 | 3.5µM* | ? | 10µM*
COc1ccc(CN2CCOc3ccc(CN4CCC(O)(c5cccnc5)CC4)cc3C2)cc1OC | nt | -19% | -18%
O=C(O)c1ccc(/C=C(\c2nc3ccccc3[nH]2)c2nc3ccccc3s2)cc1 | 27% | ? | -17%
Cc1cnc(Nc2nc3ccccc3o2)nc1C(=O)Nc1cccc(C(F)(F)F)c1 | 6.3µM* | nt | nt
COc1cccc(-c2csc(N3CCN(C(=S)Nc4ccccc4)CC3)n2)c1 | -19% | -20% | -15%
CCOc1cc(CNc2ccc(Br)cc2)cc(Br)c1OCC(=O)NC(C)(C)C | ? | -11% | ?
COc1cccc(Oc2ccc(N)cn2)c1 | ? | -4% | 5%
CCN(CC)c1ccc(C(=O)N2CCC(c3ccncc3)CC2)cc1 | nt | -10% | -19%
O=C(C[n+]1cc(-c2ccc(F)cc2)n2c1CCC2)Nc1nc(-c2ccc(F)cc2)cs1 | ? | i | -9%
Cc1cccc(C(=O)NCC(=O)OCC(=O)c2ccc3ccccc3c2)c1 | nt | 37% | 8%
O=C(Nc1cccc(Cl)c1Cl)c1cc(S(=O)(=O)N2CCC3(CC2)OCCO3)ccc1F | nt | -10% | -11%
CC(C)C(NS(C)(=O)=O)c1nnc2n1CCN(Cc1ccc3cccnc3c1)CC2 (stereo not drawn) | nt | -5% | -1%
Oc1ccccc1C1C=C(c2ccc3c(c2)OCO3)NC(c2ccc(Br)cc2)N1 (stereo not drawn) | nt | i | 0%
CN1CCN(c2nc(-c3ccccc3)nc(-c3ccccc3)c2C#N)CC1 | ? | -15% | -3%
O=C(COC(=O)/C=C/c1ccc(F)cc1)NCC1CCCO1 (stereo not drawn) | 12% | nt | nt
SMILES | HCV inh | VACV mCherry inh | Vaccinia Venus
C/C(=N\Nc1nc2ccccc2s1)c1ccc(Br)s1 | 11µM* | -19% | -10%
Cc1ccc(S(=O)(=O)N2CCN(c3ncnc4scc(-c5ccccc5)c34)CC2)cc1 | ? | -18% | -10%
Cc1cccc(C(=O)NC2CCN(C(=O)Nc3ccc(F)cc3)CC2)c1 | 24% | -6% | -3%
CCOC(=O)C1(CCOc2ccccc2)CCN(Cc2cccc3c2OCO3)CC1 | 10µM* | -8% | -18%
Cc1ccc(C)c(NC(=O)CSc2n[nH]c(-c3ccccn3)n2)c1 | ? | 7.9µM* | ?
CCN(CC)CCCNc1nc2ccccc2c2nc(-c3ccncc3)nn12 | ? | ? | 11µM*
CC(=O)c1ccc(S(=O)(=O)N2CCN(C(=O)c3ccc(-n4nc(C)c(Cl)c4C)cc3)CC2)cc1 | 6.3µM* | nt | nt
Cc1ccc(-c2nnc(NC(=O)CCS(=O)(=O)c3ccc(F)cc3)o2)c(C)c1 | 5% | -21% | -15%
CC1CCc2nc3ccccc3c(C(=O)OCC(=O)N3CCc4ccccc43)c2C1 (stereo not drawn) | ? | 12% | -13%
CCC[C@@H](CN1CCC[C@H]1CN1C(N)=NC[C@H]1CC(C)C)N1C[C@@H]([C@H](C)CC)N(CCCC2CCCC2)C1=N | 2.8µM* | -1% | -5%
Cc1ccc(CC(=O)N2CCN(c3ccc([N+](=O)[O-])cc3)CC2)cc1 | ? | -16% | -17%
O=C(NCc1cccs1)c1cc(-c2ccccc2)nc2ccccc12 | ? | i | -6%
CN(C)/C=N/c1ncc(C(=O)c2ccccc2)s1 | 4% | nt | nt
Clc1ccc(CNC2CCN(Cc3ccccc3)CC2)cc1 | 8.9µM* | -14% | -23%
COc1ccccc1OCC(=O)Nc1ccc(S(=O)(=O)N2CCCCCC2)cc1 | 1.6µM* | i | 1%
c1ccc2c(c1)OCC(CNCC1COc3ccccc3O1)O2 (stereo not drawn) | 24% | -11% | -6%
Cn1c(-c2ccc(F)cc2)cnc1NCc1cc2c(cc1[N+](=O)[O-])OCO2 | 13µM* | -6% | -13%
CCOC(=O)c1ccc(NC(=O)COc2ccc(CNCCO)cc2OCC)cc1 | 8.9µM* | -14% | -9%
Oc1ccc(N=Nc2c(O)ccc3ccccc23)cc1 | 14µM* | ? | -26%
O=C(Cc1ccc(F)cc1)Nc1ccccc1N1CCCC1 | -2% | nt | nt
Cc1ccc(NNC(=O)c2ccno2)cc1Cl | 11µM* | nt | nt
CCCCNC(=O)N1CCN(c2ccnc3cc(Cl)ccc23)CC1 | -3% | -18% | -22%
Cc1[nH]nc(C(F)(F)F)c1N=NN1CCOCC1 | 16µM* | ? | ?
CCOc1ccc(S(=O)(=O)N2CCC(C(=O)OC(C)C(=O)N3CCOCC3)CC2)cc1 (stereo not drawn) | -7% | -14% | -16%
CCOC(=O)c1c(NC(=O)c2nc(SC)ncc2Cl)sc(C)c1C | nt | -11% | -5%
COc1ccc(C(=O)Nc2ccccc2C(=O)Nc2cc(C)ccn2)cc1 | ? | -25% | ?
O=C(Nc1nc(-c2ccccn2)cs1)c1ccco1 | ? | 2.5µM* | ?
Cc1ccc2nc(N(Cc3cccnc3)C(=O)C3CCCCC3)sc2c1 | nt | -11% | -17%
O=C(COc1ccccc1F)Nc1ccc(N2CCOCC2)cc1N1CCOCC1 | -4% | -16% | -6%
